The values that follow come from publication PMC3218832.

Targets include RELARELA (p65 homodimer) (Homo sapiens, UniProt Q04206 1-307); p50p50 homodimer (Homo sapiens, UniProt P19838 7-356); RELB subunit;p50 subunit (Homo sapiens;Homo sapiens, UniProt Q01201;P19838 120-401;7-356).
Assay in all cases: protein binding microarray; high values mean tight binding
Details in all cases: dsDNA, one strand shown

Another experiment addresses T1, p52p52 homodimer (Homo sapiens, UniProt Q00653 4-332).
T1 sequence: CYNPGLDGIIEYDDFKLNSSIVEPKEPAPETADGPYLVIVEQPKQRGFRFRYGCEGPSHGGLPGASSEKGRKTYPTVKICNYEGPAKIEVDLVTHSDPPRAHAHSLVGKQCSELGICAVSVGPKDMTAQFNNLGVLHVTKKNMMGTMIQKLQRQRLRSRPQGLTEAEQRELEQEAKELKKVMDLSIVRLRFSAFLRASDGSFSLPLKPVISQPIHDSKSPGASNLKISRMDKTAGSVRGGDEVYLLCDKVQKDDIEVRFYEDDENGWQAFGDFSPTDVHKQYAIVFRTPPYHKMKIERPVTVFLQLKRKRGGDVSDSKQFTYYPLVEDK

Experiment [1] has as its target RELA (p65) subunit of heterodimer;p50 subunit (Homo sapiens;Homo sapiens, UniProt Q04206;P19838 1-307;7-356).
Experiment [2] concerns the target RELA (p65) subunit of heterodimer;p52 subunit (Homo sapiens;Homo sapiens, UniProt Q04206;Q00653 1-307;4-332).
The target in a further experiment is T2, RELB subunit;p52 subunit (Homo sapiens;Homo sapiens, UniProt Q01201;Q00653 120-401;4-332).
T2 sequence 1: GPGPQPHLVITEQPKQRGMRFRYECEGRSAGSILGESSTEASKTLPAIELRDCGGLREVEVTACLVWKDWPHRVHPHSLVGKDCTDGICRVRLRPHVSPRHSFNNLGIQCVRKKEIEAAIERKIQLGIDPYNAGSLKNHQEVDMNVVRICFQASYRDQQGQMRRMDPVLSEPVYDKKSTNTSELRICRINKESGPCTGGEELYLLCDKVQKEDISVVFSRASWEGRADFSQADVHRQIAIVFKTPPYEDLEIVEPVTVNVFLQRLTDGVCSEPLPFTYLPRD
T2 sequence 2: T1 sequence

The target of experiment [3] is C-Rel subunit;p50 subunit (Homo sapiens;Homo sapiens, UniProt Q04864;P19838 1-285;7-356).
For experiment [4], the target named is T3, C-Rel subunit;p52 subunit (Homo sapiens;Homo sapiens, UniProt Q04864;Q00653 1-285;4-332).
T3 sequence 1: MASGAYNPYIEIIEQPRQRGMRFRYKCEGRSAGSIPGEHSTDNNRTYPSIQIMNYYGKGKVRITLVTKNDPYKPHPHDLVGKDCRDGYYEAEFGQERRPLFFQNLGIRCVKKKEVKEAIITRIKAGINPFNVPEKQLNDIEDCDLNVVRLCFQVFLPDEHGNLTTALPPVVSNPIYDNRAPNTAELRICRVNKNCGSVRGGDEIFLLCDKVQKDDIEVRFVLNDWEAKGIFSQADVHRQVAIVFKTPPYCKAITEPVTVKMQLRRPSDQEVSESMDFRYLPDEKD
T3 sequence 2: T1 sequence

Chain of p50p50 homodimer (P19838 7-356): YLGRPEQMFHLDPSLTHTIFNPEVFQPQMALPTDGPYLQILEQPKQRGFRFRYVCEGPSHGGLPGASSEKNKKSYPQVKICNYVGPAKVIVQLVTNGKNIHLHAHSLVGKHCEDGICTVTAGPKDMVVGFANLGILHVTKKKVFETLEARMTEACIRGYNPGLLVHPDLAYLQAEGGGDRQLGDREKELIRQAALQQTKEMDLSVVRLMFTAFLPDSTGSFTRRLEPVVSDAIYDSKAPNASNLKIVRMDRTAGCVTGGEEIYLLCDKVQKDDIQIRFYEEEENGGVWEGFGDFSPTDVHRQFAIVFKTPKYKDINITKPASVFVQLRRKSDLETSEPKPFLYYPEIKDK
Chain of RELA (p65) subunit of heterodimer;p50 subunit (Q04206 1-307, chain 1 of 2): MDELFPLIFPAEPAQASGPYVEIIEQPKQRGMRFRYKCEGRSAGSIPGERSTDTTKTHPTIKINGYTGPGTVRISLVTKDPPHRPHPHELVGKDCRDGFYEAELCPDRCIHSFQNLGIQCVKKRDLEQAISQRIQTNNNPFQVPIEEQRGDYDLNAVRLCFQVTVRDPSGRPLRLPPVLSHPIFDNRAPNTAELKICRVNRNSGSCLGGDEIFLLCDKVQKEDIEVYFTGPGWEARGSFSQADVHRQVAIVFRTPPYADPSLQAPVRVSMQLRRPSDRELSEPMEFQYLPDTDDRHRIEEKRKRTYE
Chain of RELA (p65) subunit of heterodimer;p50 subunit (P19838 7-356, chain 2 of 2): as the sequence (P19838 7-356) above
Chain of RELARELA (p65 homodimer) (Q04206 1-307): as the sequence (Q04206 1-307, chain 1 of 2) above

For AGAAAACTCCC, the binding signal with RELARELA (p65 homodimer) was 1.36 z-score; in the experiment with p50p50 homodimer, 1.03 z-score; with p52p52 homodimer, 0.9 z-score; in [1], 1.14 z-score; in [2], 0.979 z-score; with RELB subunit;p50 subunit, 1.35 z-score. The binding signal came to 0.74 z-score with RELB subunit;p52 subunit, 0.654 z-score in experiment [3] and 0.947 z-score in [4].

For AAAGTGATCCT, the binding signal is -0.833 z-score with RELARELA (p65 homodimer); -1.79 z-score with p50p50 homodimer; -0.692 z-score in the experiment with p52p52 homodimer; -1.3 z-score in experiment [1]; -1.06 z-score in experiment [2]; -1.27 z-score with RELB subunit;p50 subunit. Besides, the binding signal with RELB subunit;p52 subunit was -0.978 z-score; in experiment [3] it was -1.55 z-score; in [4], -0.986 z-score.

As to GAGATCCTCCC, the binding signal with RELARELA (p65 homodimer) is -0.414 z-score; with p50p50 homodimer, -0.604 z-score; with p52p52 homodimer, -0.376 z-score; in experiment [1], -0.425 z-score; in experiment [2], -0.539 z-score; with RELB subunit;p50 subunit it was -0.422 z-score. In addition, the figures for the binding signal (with RELB subunit;p52 subunit; in experiment [3]; in [4]) were -0.686 z-score, -0.717 z-score and -0.442 z-score, respectively.

Regarding CGAAGGACCCT, the binding signal was -1.31 z-score with RELARELA (p65 homodimer); -1.42 z-score with p50p50 homodimer; -0.622 z-score in the experiment with p52p52 homodimer; -0.948 z-score in [1]; -0.812 z-score in experiment [2]; -0.928 z-score with RELB subunit;p50 subunit. Further, the binding signal in the experiment with RELB subunit;p52 subunit is -0.721 z-score; in experiment [3], -1.47 z-score; in experiment [4], -0.87 z-score.

Consider CAAGACCTCCC, for which the binding signal in the experiment with RELARELA (p65 homodimer) was -0.906 z-score; with p50p50 homodimer it was -1.11 z-score; with p52p52 homodimer, -0.577 z-score; in experiment [1], -0.688 z-score; in [2], -0.796 z-score; with RELB subunit;p50 subunit it was -0.585 z-score. Further, the binding signal with RELB subunit;p52 subunit was -0.626 z-score; in experiment [3] it was -0.818 z-score; in experiment [4] it was -0.713 z-score.

Take AAAGTTGCCCC: the binding signal is 1 z-score with RELARELA (p65 homodimer); 0.606 z-score in the experiment with p50p50 homodimer; 0.147 z-score with p52p52 homodimer; 0.949 z-score in [1]; 0.337 z-score in [2]; 0.677 z-score in the experiment with RELB subunit;p50 subunit. Further, the binding signal stood at 0.595 z-score in the experiment with RELB subunit;p52 subunit, 1.26 z-score in experiment [3] and 0.617 z-score in [4].

Turning to AGAAAATCCCT, the binding signal with RELARELA (p65 homodimer) was 1.08 z-score; in the experiment with p50p50 homodimer it was 1.27 z-score; in the experiment with p52p52 homodimer, 1.8 z-score; in experiment [1] it was 1.28 z-score; in experiment [2] it was 1.37 z-score; in the experiment with RELB subunit;p50 subunit, 1.49 z-score. Besides, the binding signal turned out to be 1.61 z-score in the experiment with RELB subunit;p52 subunit, 1.12 z-score in experiment [3] and 1.62 z-score in [4].

For CGGTGCCTCCT, the binding signal in the experiment with RELARELA (p65 homodimer) is -0.441 z-score; with p50p50 homodimer, -0.702 z-score; with p52p52 homodimer, -0.485 z-score; in [1], -0.873 z-score; in experiment [2] it was -0.611 z-score; in the experiment with RELB subunit;p50 subunit, -0.763 z-score. Also, the results for the binding signal (with RELB subunit;p52 subunit; in [3]; in [4]) were -0.769 z-score, -1.19 z-score and -0.785 z-score, respectively.

With GGGTAGTTCCT, the binding signal in the experiment with RELARELA (p65 homodimer) is 0.746 z-score; with p50p50 homodimer it was 0.495 z-score; with p52p52 homodimer it was 0.541 z-score; in experiment [1] it was 0.394 z-score; in [2], 0.345 z-score; in the experiment with RELB subunit;p50 subunit, -0.0983 z-score. Further, the binding signal is 0.0547 z-score with RELB subunit;p52 subunit, 0.249 z-score in experiment [3] and 0.583 z-score in experiment [4].

On to GGAGGTATCCC, for which the binding signal with RELARELA (p65 homodimer) is -0.331 z-score; with p50p50 homodimer it was -1.01 z-score; with p52p52 homodimer, -0.304 z-score; in experiment [1], -0.519 z-score; in [2], -0.401 z-score; in the experiment with RELB subunit;p50 subunit, -0.488 z-score. Further, the binding signal was -0.395 z-score with RELB subunit;p52 subunit, -0.57 z-score in experiment [3] and -0.276 z-score in experiment [4].

Turning to AAGTAGACCCT, the binding signal in the experiment with RELARELA (p65 homodimer) is -0.746 z-score; with p50p50 homodimer, -0.785 z-score; with p52p52 homodimer it was -0.531 z-score; in [1] it was -0.711 z-score; in experiment [2], -0.775 z-score; in the experiment with RELB subunit;p50 subunit, -0.737 z-score. The binding signal in the experiment with RELB subunit;p52 subunit was -0.709 z-score; in [3] it was -1.17 z-score; in experiment [4] it was -0.772 z-score.

On to CGATTTCCCCT, for which the binding signal in the experiment with RELARELA (p65 homodimer) amounted to 1.73 z-score; in the experiment with p50p50 homodimer it was 1.66 z-score; with p52p52 homodimer, 2.21 z-score; in experiment [1], 2.26 z-score; in experiment [2], 1.96 z-score; in the experiment with RELB subunit;p50 subunit, 2.39 z-score. In addition, the binding signal with RELB subunit;p52 subunit is 2.23 z-score; in [3], 1.83 z-score; in experiment [4], 1.81 z-score.

Turning to AGAGACCTCCC, the binding signal with RELARELA (p65 homodimer) is -0.639 z-score; with p50p50 homodimer, -0.985 z-score; with p52p52 homodimer it was -0.531 z-score; in experiment [1], -0.592 z-score; in experiment [2] it was -0.789 z-score; with RELB subunit;p50 subunit, -0.533 z-score. The binding signal is -0.671 z-score with RELB subunit;p52 subunit, -0.845 z-score in [3] and -0.997 z-score in experiment [4].

In the case of GAAGGCGTCCC, the binding signal with RELARELA (p65 homodimer) was -0.376 z-score; with p50p50 homodimer, -0.0302 z-score; with p52p52 homodimer it was -0.0163 z-score; in experiment [1] it was -0.134 z-score; in [2] it was -0.134 z-score; with RELB subunit;p50 subunit, 0.147 z-score. For the same sequence, the binding signal with RELB subunit;p52 subunit is 0.216 z-score; in experiment [3], -0.0533 z-score; in experiment [4] it was -0.265 z-score.

As to CGGGACCCCCT, the binding signal in the experiment with RELARELA (p65 homodimer) was -0.322 z-score; in the experiment with p50p50 homodimer it was 1.2 z-score; in the experiment with p52p52 homodimer, 0.855 z-score; in [1] it was 1.01 z-score; in [2] it was 0.923 z-score; with RELB subunit;p50 subunit it was 1.13 z-score. Moreover, the binding signal in the experiment with RELB subunit;p52 subunit is 1.36 z-score; in experiment [3], 0.895 z-score; in experiment [4], 0.632 z-score.
